Assay outcomes as filed in PubChem BioAssay.
Hits are enriched below; roughly 4.2% of the tested compounds scored in any of these assays.
CHOP inhibitor – inhibitors of CHOP induction in ER stress response; inhibition, % at 10 µM; 220,000 tested, 3.8% active; CHO-K1 CHOP-promoter luciferase, tunicamycin-induced, 15-18 h; AID 2732;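 active = compounds that reduced the stress-induced luciferase reporter signal by more than about 70% of percent inhibition, limit read from the data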;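 also: 0% = tunicamycin plus vehicle and 100% = wells without tunicamycin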
Hsp70 act – transcriptional activators of Hsp70; HeLa Hsp70 promoter luciferase reporter, luminescence; scaled: vehicle 0, proteasome-inhibitor control 100%; activation, % at 10 µM; 200,000 tested, 0.04% active; AID 1203;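 active = activation above the mean across all tested compounds plus 3 SD, cutoff set per campaign, cut at about 5.5% in these data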;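 also: 100% = MG132 at 30 µM as the positive control and 0% = DMSO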
S1P4 ag – agonists of human S1P4 receptor; S1P4-expressing cell line, agonist reporter assay; O95977; 220,000 tested, 0.35% active; AID 1509; activation, % at 4.98 µM; in the data active = activation above about 11%;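 also: 0% = DMSO vehicle and 100% = reference agonist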
Target sequence (O95977 whole entry, looked up): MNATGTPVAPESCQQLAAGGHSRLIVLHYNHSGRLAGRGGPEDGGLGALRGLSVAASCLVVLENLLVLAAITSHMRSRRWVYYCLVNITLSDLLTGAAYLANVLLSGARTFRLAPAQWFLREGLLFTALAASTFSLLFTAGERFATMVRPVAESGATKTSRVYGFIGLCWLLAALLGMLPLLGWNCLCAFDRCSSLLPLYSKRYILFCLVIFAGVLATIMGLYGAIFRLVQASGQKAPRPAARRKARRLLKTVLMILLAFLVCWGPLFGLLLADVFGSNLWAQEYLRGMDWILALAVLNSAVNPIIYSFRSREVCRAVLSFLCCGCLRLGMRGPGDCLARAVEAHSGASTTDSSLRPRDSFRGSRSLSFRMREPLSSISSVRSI
S1P4 antagonist – antagonists of human S1P4 receptor; inhibition, % at 4.98 µM; 220,000 tested, 0.26% active; AID 1510; S1P4-expressing cells, antagonist mode, reporter read-out; in the data active = inhibition above about 29%;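 also: 0% = wells stimulated with agonist and 100% = vehicle wells without agonist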
Active calls of the source: *.

What do the screens show for `COc1ccccc1-n1nnnc1SCC(=O)Nc1cc(C)on1`?
CHOP inhibitor: 70*; Hsp70 act: 0; S1P4 ag: 0; S1P4 antagonist: -13

Results for O=C(NCCc1ccccc1)C(c1cccs1)N(C(=O)CCl)c1ccc(Cl)cc1 (stereo unspecified) ?
CHOP inhibitor: 111*; Hsp70 act: 0; S1P4 ag: 0; S1P4 antagonist: -5

How did O=C(CCc1ccccc1)Nc1nnc(-c2ccc3c(c2)CCCC3)o1 do in these assays?
CHOP inhibitor: 94*; Hsp70 act: 0; S1P4 ag: -2; S1P4 antagonist: -7

How did Nc1ccccc1Nc1cc(-c2cccc(Cl)c2)nn1-c1ccccc1 do in these assays?
CHOP inhibitor: 86*; Hsp70 act: 0; S1P4 ag: 5; S1P4 antagonist: 0

What do the screens show for `Cc1ccc(NC(=O)c2cc(N3C(=O)C=CC3=O)ccc2N2CCOCC2)cc1`?
CHOP inhibitor: 109*; Hsp70 act: 0; S1P4 ag: 3; S1P4 antagonist: -15

How did COC(=O)c1ccc(NC(=S)N2CCN(Cc3ccc(Cl)cc3)CC2)cc1 do in these assays?
CHOP inhibitor: 89*; Hsp70 act: 0; S1P4 ag: 1; S1P4 antagonist: -19

What do the screens show for `CCOC(=O)C(=Cc1ccc(-c2ccsc2C(=O)OC)o1)C(=O)OCC`?
CHOP inhibitor: -42; Hsp70 act: 0; S1P4 ag: 1; S1P4 antagonist: -11

How did Oc1ccccc1-c1cc(C(F)(F)F)nc(-c2ccccc2)n1 do in these assays?
CHOP inhibitor: 73*; Hsp70 act: 0; S1P4 ag: 1; S1P4 antagonist: 11

Results for CCCNC(=O)CN(c1ccc(F)c(Cl)c1)S(C)(=O)=O ?
CHOP inhibitor: 22; Hsp70 act: 0; S1P4 ag: 0; S1P4 antagonist: 22

Results for O=S(=O)(NCc1cc(-c2ccccc2Cl)no1)c1ccc(Cl)cc1 ?
CHOP inhibitor: 74*; Hsp70 act: 0; S1P4 ag: 1; S1P4 antagonist: -14

What do the screens show for `CCOc1ccc(-c2nnn(CC(=O)NCc3ccco3)n2)cc1`?
CHOP inhibitor: 27; Hsp70 act: 0; S1P4 ag: 1; S1P4 antagonist: -10

Results for O=c1c2c(nc3cc(-c4ccc(Br)cc4)[nH]n13)CCCC2 ?
CHOP inhibitor: 73*; Hsp70 act: 0; S1P4 ag: 1; S1P4 antagonist: 8

How did O=C(COC(=O)CCOc1ccccc1)NCCC1=CCCCC1 do in these assays?
CHOP inhibitor: 33; Hsp70 act: 0; S1P4 ag: 2; S1P4 antagonist: -2

Results for CCC(=O)Oc1ccc2c(=O)c(-c3ccc4ccccc4n3)c(CC)oc2c1C ?
CHOP inhibitor: 27; Hsp70 act: 0; S1P4 ag: 2; S1P4 antagonist: 6

What do the screens show for `COc1ccc(C(=O)Nc2cccc(C)c2)cc1S(=O)(=O)N1CCOCC1`?
CHOP inhibitor: 4; Hsp70 act: 0; S1P4 ag: 1; S1P4 antagonist: -35

What do the screens show for `Cc1ccc(-c2nn(-c3ccccc3)cc2NC(=O)c2ccccc2)cc1`?
CHOP inhibitor: 11; Hsp70 act: 0; S1P4 ag: 0; S1P4 antagonist: -8

What do the screens show for `Cc1ccc(N(C(=O)C2COc3ccccc3O2)C(C(=O)NC2CCCCC2)c2cn(C)nc2C)cc1` (stereo unspecified)?
CHOP inhibitor: 24; Hsp70 act: 0; S1P4 ag: 0; S1P4 antagonist: 6

Results for Cc1cc(NC(=O)c2ccc(Cl)cc2)c(C)cc1O ?
CHOP inhibitor: 2; Hsp70 act: 1; S1P4 ag: -1; S1P4 antagonist: 7

Results for COc1ccc(-c2cc(CCCC(=O)NCCc3cc(OC)ccc3OC)no2)cc1 ?
CHOP inhibitor: 57; Hsp70 act: 0; S1P4 ag: 1; S1P4 antagonist: -7

Results for Cc1ccc(C(C(=O)NC2CCCCC2)N(Cc2ccco2)C(=O)Cc2c[nH]c3ccccc23)o1 (stereo unspecified) ?
CHOP inhibitor: 87*; Hsp70 act: 0; S1P4 ag: 0; S1P4 antagonist: 13

What do the screens show for `O=C(Nc1ccc(S(=O)(=O)NCc2ccccc2)cc1)Nc1ccc2c(c1)OCO2`?
CHOP inhibitor: 84*; Hsp70 act: 0; S1P4 ag: 0; S1P4 antagonist: -13

What do the screens show for `O=C(CNS(=O)(=O)c1cccc(Cl)c1)OCc1csc(-c2ccccc2)n1`?
CHOP inhibitor: 90*; Hsp70 act: 0; S1P4 ag: -1; S1P4 antagonist: -7

What do the screens show for `O=[N+]([O-])c1ccc(-c2nn(-c3ccccc3)cc2/C=N/n2c(-c3ccncc3)n[nH]c2=S)cc1`?
CHOP inhibitor: 94*; S1P4 ag: 0; S1P4 antagonist: 16

What do the screens show for `CCOC(=O)N1CCN(c2ncnc3c2[nH]c2ccc(F)cc23)CC1`?
CHOP inhibitor: 71*; Hsp70 act: 0; S1P4 ag: 1; S1P4 antagonist: -20

Results for CN(C)S(=O)(=O)N1CCN(c2ccc(Cl)cc2)CC1 ?
CHOP inhibitor: 6; Hsp70 act: 0; S1P4 ag: -3; S1P4 antagonist: 3

Results for COc1ccc(-c2onc3ccc(Cl)cc23)cc1 ?
CHOP inhibitor: 79*; Hsp70 act: 0; S1P4 ag: -4; S1P4 antagonist: -8

Results for CCOC(=O)C1=C(Cn2cnc3ccccc32)NC(=O)NC1c1cc(C)ccc1C (stereo unspecified) ?
CHOP inhibitor: 89*; Hsp70 act: 0; S1P4 ag: -1; S1P4 antagonist: -8

How did COCCN(CCOC)c1nc(S(=O)(=O)c2ccc(C)cc2)c(Cl)s1 do in these assays?
CHOP inhibitor: 18; Hsp70 act: 0; S1P4 ag: -1; S1P4 antagonist: 11
